Reference: PubChem BioAssay
Active and inactive are the calls of the source.

What was measured:
[1] = binders of probe aFSTL3 on microarray, primary screen, stem cell growth factor project, biochemical, small-molecule microarray, fluorescence 635/667 (AID 1064); conditions: higher = more signal;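 further: measures binding of the biotinylated anti-FSTL3 antibody to printed compounds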
[2] = binders from COS7 lysate, DM2A8 probe, primary screen, torsin A project, cell lysate, small-molecule microarray, fluorescence 635/667 (AID 1065); conditions: higher = more signal, COS7 lysate expressing mutant human TOR1A
[3] = binders of probe aFGF2 on microarray, primary screen, stem cell growth factor project, biochemical, small-molecule microarray, fluorescence 635/667 (AID 1067); conditions: higher = more signal;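 further: measures binding of biotinylated aFGF2 protein to printed compounds on slides; z-score merges feature fluorescence and signal-to-noise across triplicate slides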
[4] = binders of probe aFGF10 on microarray, primary screen, stem cell growth factor project, biochemical, small-molecule microarray, fluorescence 635/667 (AID 1071); conditions: higher = more signal;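 further: score merges 667 nm spot intensity and signal to noise from triplicate slides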
[5] = target: Neurogenic locus notch homolog protein 2 (Homo sapiens) (UniProt Q04721); experiment: Notch2 binders on small-molecule microarrays, primary screen, biochemical, small-molecule microarray, 635 nm fluorescence, stem cell growth factors (AID 1073); conditions: Notch2 binding, higher = more signal
Chain of Neurogenic locus notch homolog protein 2 (Homo sapiens) (Q04721 whole entry, looked up, canonical isoform): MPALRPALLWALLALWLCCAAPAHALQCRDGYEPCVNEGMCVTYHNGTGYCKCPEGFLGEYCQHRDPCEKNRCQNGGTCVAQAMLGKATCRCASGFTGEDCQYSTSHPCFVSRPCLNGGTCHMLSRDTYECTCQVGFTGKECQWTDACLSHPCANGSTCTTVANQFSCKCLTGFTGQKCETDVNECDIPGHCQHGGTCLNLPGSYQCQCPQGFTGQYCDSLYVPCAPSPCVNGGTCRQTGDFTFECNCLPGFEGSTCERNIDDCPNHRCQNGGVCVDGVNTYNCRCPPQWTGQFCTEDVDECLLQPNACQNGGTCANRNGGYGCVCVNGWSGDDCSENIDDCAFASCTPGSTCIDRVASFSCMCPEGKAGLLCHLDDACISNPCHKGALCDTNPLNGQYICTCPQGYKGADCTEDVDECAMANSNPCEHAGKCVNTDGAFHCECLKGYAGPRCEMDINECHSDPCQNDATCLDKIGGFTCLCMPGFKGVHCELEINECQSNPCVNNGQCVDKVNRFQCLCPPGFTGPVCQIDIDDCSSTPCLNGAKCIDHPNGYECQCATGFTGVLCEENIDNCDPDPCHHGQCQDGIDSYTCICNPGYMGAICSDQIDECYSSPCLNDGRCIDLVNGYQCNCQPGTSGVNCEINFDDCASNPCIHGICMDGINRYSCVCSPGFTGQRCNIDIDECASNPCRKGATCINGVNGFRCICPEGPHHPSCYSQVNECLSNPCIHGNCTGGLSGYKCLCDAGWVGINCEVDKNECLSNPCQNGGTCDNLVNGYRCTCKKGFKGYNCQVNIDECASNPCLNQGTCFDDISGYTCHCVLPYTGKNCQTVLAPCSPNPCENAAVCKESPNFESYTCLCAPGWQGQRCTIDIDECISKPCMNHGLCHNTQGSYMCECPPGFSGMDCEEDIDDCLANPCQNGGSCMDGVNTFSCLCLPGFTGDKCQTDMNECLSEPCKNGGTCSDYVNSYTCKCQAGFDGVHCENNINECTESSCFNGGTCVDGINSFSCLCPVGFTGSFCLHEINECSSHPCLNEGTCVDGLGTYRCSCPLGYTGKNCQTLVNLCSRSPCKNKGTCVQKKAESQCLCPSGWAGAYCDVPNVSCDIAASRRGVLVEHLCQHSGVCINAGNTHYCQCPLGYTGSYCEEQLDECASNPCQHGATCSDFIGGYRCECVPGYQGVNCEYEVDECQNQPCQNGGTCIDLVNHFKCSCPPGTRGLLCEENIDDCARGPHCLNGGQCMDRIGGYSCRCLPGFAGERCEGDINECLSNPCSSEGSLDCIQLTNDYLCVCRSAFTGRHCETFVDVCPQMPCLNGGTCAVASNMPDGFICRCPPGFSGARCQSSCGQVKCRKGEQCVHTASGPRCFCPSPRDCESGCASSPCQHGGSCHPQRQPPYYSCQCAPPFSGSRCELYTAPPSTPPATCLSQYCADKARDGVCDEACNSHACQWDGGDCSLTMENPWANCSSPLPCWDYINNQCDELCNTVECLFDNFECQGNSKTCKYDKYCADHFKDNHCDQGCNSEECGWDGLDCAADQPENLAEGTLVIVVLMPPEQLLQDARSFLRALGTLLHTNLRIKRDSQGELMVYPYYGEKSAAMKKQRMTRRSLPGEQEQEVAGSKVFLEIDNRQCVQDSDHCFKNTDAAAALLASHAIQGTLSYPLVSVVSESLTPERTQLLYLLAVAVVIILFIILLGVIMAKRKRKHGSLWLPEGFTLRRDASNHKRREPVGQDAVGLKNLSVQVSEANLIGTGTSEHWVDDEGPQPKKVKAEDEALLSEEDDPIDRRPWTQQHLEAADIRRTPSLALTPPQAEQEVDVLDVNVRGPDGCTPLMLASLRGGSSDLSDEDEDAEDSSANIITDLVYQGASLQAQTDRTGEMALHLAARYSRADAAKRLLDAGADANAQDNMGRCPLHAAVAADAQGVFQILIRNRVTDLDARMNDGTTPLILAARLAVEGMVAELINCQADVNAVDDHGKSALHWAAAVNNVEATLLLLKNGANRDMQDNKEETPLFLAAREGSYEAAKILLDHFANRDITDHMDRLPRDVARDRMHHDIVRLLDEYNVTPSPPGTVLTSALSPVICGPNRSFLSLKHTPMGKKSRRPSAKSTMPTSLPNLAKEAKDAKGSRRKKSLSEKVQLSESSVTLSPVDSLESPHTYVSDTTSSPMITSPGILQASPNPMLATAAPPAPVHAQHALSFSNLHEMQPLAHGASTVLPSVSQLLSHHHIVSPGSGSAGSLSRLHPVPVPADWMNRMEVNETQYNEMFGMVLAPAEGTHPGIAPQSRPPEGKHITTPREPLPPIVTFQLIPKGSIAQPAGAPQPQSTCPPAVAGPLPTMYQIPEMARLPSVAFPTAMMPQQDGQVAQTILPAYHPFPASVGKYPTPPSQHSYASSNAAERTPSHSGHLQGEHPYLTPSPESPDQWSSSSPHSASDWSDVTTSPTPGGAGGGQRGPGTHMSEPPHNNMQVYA

[6] = target: Pro-neuregulin-1, membrane-bound isoform (Homo sapiens) (UniProt Q02297); experiment: NRG1 binders on small-molecule microarrays, primary screen, psychiatric disease protein project, biochemical, small-molecule microarray, fluorescence 635/667 (AID 1075); conditions: NRG1 binding, 635 nm fluorescence, higher = more signal;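 further: score combines 667 nm spot fluorescence with signal to noise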
Chain of Pro-neuregulin-1, membrane-bound isoform (Homo sapiens) (Q02297 whole entry, looked up, the tested form may be a part, canonical isoform): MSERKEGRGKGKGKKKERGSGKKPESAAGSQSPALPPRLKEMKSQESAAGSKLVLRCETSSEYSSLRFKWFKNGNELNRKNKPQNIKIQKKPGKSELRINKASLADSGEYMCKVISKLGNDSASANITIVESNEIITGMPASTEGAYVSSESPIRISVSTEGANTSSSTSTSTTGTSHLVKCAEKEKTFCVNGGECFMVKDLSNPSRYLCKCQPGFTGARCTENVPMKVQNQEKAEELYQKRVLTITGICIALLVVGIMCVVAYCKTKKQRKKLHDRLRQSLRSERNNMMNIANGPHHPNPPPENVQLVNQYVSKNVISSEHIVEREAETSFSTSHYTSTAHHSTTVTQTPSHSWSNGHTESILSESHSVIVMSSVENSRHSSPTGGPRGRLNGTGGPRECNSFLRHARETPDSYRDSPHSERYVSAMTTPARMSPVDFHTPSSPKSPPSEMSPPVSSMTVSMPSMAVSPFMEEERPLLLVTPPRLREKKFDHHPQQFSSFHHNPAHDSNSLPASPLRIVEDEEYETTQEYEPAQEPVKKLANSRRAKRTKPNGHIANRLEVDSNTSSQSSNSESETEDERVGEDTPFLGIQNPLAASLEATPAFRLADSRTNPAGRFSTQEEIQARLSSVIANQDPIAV

[7] = test system: Neuregulin-1 EGF-like domain; experiment: binders of neuregulin-1 EGF-like domain, primary screen, biochemical, small-molecule microarray, 635 nm fluorescence (AID 1081); conditions: small-molecule microarray binding, higher = more signal;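 further: binding of the protein to compounds printed on small-molecule microarray slides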
[8] = FRG1 promoter luciferase signal modulators, primary screen, FRG1 inhibition for FSHD, cell-based, C2C12 myotubes, firefly/Renilla luciferase, luminescence (AID 1084); conditions: higher = more signal, called active from +8 up or from −8 down
[9] = binders of probe aFST on microarray, primary screen, stem cell growth factor project, biochemical, small-molecule microarray, fluorescence 635/667 (AID 1086); conditions: higher = more signal;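 further: score merges 667 nm fluorescence with signal-to-noise of each printed compound spot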
[10] = binders of probe aHhip on microarray, primary screen, stem cell growth factor project, biochemical, small-molecule microarray, fluorescence 635/667 (AID 1087); conditions: higher = more signal;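 further: score merges spot fluorescence at 667nm with spot signal to noise ratio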
[11] = test system: PRMT1 (protein arginine N-methyltransferase 1); experiment: PRMT1 binders on small-molecule microarrays, primary screen, biochemical, small-molecule microarray, 635 nm fluorescence (AID 1088); conditions: small-molecule microarray binding, higher = more signal;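 further: binding of Prmt1 protein to compounds spotted on small-molecule microarray slides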
[12] = yeast growth modulation, basal conditions, primary screen, YJM789 clinical isolate, OD600, 24 h (AID 1089);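 further: growth of clinical yeast isolate S. cerevisiae YJM 789 seeded 1000 cells per well; test concentration not given here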; conditions: S. cerevisiae YJM789 growth, higher = more signal, called active from +8 up or from −8 down
[13] = fission yeast growth modulation, primary screen, strain 972, OD600, 24 h, no modulator (AID 1090);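 further: basal condition with compound alone and no growth modifier present; test concentration not given here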; conditions: S. pombe 972 growth, higher = more signal, called active from +8 up or from −8 down
[14] = S. cerevisiae growth modulation with rapamycin, primary screen, strain BY4716, OD600, 96 h (AID 1091); conditions: higher = more signal, called active from +8 up or from −8 down; further: test concentration not given here
[15] = target: Torsin-1A-interacting protein 2 (Homo sapiens) (UniProt Q8NFQ8); experiment: LULL1 binders on small-molecule microarray, primary screen, cell lysate, human LULL1 lysate, 635/667 nm fluorescence (AID 1092); conditions: hLULL1 lysate binding, 635 nm fluorescence, higher = more signal;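 further: probe is lysate of COS7 cells overexpressing human LULL1; score merges per-feature 667 nm fluorescence with signal-to-noise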
Chain of Torsin-1A-interacting protein 2 (Homo sapiens) (Q8NFQ8 whole entry, looked up): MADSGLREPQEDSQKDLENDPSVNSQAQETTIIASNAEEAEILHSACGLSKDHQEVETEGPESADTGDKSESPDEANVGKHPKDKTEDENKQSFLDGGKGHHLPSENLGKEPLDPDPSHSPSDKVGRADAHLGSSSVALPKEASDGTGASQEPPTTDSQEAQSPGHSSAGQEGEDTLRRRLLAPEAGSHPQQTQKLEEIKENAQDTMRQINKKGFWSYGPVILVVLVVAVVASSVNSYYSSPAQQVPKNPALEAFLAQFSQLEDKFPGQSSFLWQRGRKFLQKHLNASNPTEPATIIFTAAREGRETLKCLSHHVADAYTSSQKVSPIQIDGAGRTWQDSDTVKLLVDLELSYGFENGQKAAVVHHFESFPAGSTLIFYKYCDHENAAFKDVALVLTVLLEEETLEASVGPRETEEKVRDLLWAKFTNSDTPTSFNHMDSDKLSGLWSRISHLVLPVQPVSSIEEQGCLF

[16] = E. coli growth modulation, two-sided OD650, primary screen, E. coli filamentation project, strain DRC41, 24 h (AID 1093); conditions: OD650, 24 h, higher = more signal, called active from +8 up or from −8 down;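 further: MC1000 strain lacking acrAB efflux and sulA so SOS filamentation is blocked; test concentration not given here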
[17] = small-molecule microarray binders of probe aLefty2, primary screen, biochemical, biotinylated probe, 635/667 nm fluorescence (AID 1094); conditions: higher = more signal;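 further: score merges spot fluorescence near 667 nm with spot signal-to-noise ratio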
[18] = test system: Noggin (protein binding on small-molecule microarray); experiment: Noggin binders on small-molecule microarray, primary screen, biochemical, 635/667 nm fluorescence (AID 1095); conditions: 635 nm fluorescence, higher = more signal;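 further: score merges 667 nm feature fluorescence with signal to noise over triplicate slides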
[19] = target: Neurogenic locus notch homolog protein 3 (Homo sapiens) (UniProt Q9UM47); experiment: NOTCH3 binders on small-molecule microarray, primary screen, biochemical, 635/667 nm fluorescence (AID 1096); conditions: NOTCH3 binding, 635 nm fluorescence, higher = more signal
[20] = small-molecule microarray binders of probe aEGFR, primary screen, biochemical, biotinylated probe, 635/667 nm fluorescence (AID 1097); conditions: higher = more signal;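 further: probe is a biotinylated anti-EGFR antibody binding compounds printed on slides; score combines fluorescence near 667 nm and signal to noise of each spot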

| Compound | composite z-score [1] | composite z-score [2] | composite z-score [3] | composite z-score [4] | composite z-score [5] | composite z-score [6] | composite z-score [7] | z-score [8] | composite z-score [9] | composite z-score [10] | composite z-score [11] | z-score [12] | z-score [13] | z-score [14] | composite z-score [15] | z-score [16] | composite z-score [17] | composite z-score [18] | composite z-score [19] | composite z-score [20] |
| --- | --- | --- | --- | --- | --- | --- | --- | --- | --- | --- | --- | --- | --- | --- | --- | --- | --- | --- | --- | --- |
| CCN1C(C)=C(C(=O)OC)[C@@H](c2ccccc2)N2C(=O)[C@@]3(C(=O)OC)O[C@@]12[C@@H]1C(=O)CCC[C@@H]13 | -0.65 | 0.33 | -0.178 | 0.234 | -0.334 | -0.307 | 0.545 | -0.765 (inactive) | -0.183 | 0.351 | 1.12 | 0.352 (inactive) | -1.06 (inactive) | 1.8 (inactive) | -0.323 | 0.0465 (inactive) | -0.243 | 1.57 | 0.135 | 0.0173 |
| C=CCC(OC(C)=O)[C@@H]1[C@@H](N(Cc2ccc(-c3ccccc3)cc2)C(=O)c2ccc(C)cc2)c2cc(OCCCO)ccc2N1C(=O)c1ccc(-c2ccccc2)cc1 (stereo not given in full) | -0.0264 | -0.192 | -0.006 | 0.0126 | -0.245 | -0.0564 | -0.538 | -2.08 (inactive) | 0.186 | -0.405 | -0.173 | -3.23 (inactive) | -1.88 (inactive) | -1.75 (inactive) | 0.554 | 0.65 (inactive) | 0.0026 | -0.404 | -0.532 | 0.039 |
| CO[C@@H]1COC(=O)[C@H](C)NC(=O)CC=C[C@@H](C)[C@H](NS(=O)(=O)c2ccc(C)cc2)COC(=O)CC=C[C@@H]1C | -0.402 | -0.0613 | -0.0891 | 0.117 | 0.156 | -0.32 | -0.144 | -0.364 (inactive) | -0.181 | -0.388 | -0.844 | 0.79 (inactive) | -0.0181 (inactive) | 0.256 (inactive) | -0.382 | 0.452 (inactive) | -0.207 | -0.0396 | -0.693 | -0.211 |
| N#Cc1ccc(NN2C(C(O)c3ccc(I)cc3)C=CC3C(=O)N(c4ccccc4)C(=O)C32)cc1 (stereo not given) | 0.0909 | -0.0384 | 0.105 | 0.587 | 1.32 | 1.76 | 1.28 | -2.73 (inactive) | 0.857 | 0.0854 | 1.16 | 0.647 (inactive) | 2.19 (inactive) | 3.88 (inactive) | 3.47 | -1.38 (inactive) | 0.247 | -0.0788 | 1.07 | 0.0601 |
